# Measured values from paper PMC7862700, “An all-to-all approach to the identification of sequence-specific readers for epigenetic DNA modifications on cytosine”.
# What was measured:
# Test in all cases: DAPPL (digital affinity profiling via proximity ligation, sequencing); 10 mM Tris-HCl pH 7.5, 50 mM NaCl, 1 mM DTT, 4% glycerol, room temperature, 30 min; GST-TFs on glutathione beads, 16-mer random dsDNA library, 0.1% formaldehyde crosslink after washing; high values mean tight binding
# FLI1 = target: T1, FLI1 (Homo sapiens, UniProt Q01543 1-452); details: protein: recombinant; tags: N-terminal GST; dsDNA, one strand shown
# T1 sequence: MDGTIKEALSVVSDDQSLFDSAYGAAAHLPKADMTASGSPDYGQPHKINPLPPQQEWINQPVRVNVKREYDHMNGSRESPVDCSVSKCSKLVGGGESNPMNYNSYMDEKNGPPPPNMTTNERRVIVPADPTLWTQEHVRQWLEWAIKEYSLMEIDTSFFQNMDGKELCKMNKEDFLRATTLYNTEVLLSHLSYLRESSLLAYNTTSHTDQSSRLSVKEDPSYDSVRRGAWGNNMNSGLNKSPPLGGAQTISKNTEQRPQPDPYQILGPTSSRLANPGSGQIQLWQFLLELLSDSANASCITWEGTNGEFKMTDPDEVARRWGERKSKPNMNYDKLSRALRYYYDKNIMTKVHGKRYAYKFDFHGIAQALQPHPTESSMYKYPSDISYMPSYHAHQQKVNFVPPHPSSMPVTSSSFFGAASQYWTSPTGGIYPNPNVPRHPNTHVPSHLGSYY
# Method in brief: (§1)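 Human transcription factors carrying a GST fusion were produced in yeast, bound to glutathione beads, tagged with DNA barcodes and pooled together with a tag-only sample. Each pool was held with 200 nmole of a random double-stranded 16-mer DNA library in Tris/NaCl/DTT/glycerol buffer for 30 min at room temperature, then washed, crosslinked in 0.1% formaldehyde, proximity-ligated with BsaI/T4 ligase (1 h, 37 °C), PCR-amplified and sequenced on an Illumina NextSeq500. Binding signal is the read frequency of each hexamer for a given factor divided by its frequency in the tag-only sample.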
# ELK1 = target: T2, ELK1 (Homo sapiens, UniProt P19419 1-428); details: protein: recombinant; tags: N-terminal GST; dsDNA, one strand shown
# T2 sequence: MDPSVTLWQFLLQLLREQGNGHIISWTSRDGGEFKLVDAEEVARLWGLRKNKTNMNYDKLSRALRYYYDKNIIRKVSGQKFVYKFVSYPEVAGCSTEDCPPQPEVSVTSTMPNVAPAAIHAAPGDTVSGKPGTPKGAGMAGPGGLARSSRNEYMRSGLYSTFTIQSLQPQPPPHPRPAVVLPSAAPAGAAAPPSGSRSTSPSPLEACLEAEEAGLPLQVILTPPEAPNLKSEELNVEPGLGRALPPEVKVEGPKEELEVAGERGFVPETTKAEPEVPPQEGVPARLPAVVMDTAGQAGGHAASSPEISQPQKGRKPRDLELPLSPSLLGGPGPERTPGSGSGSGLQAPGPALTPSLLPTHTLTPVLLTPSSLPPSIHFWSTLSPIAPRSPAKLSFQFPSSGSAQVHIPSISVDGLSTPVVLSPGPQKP
# Method in brief: as §1
# GABPA = target: T3, GABPA (Homo sapiens, UniProt Q06546 1-454); details: protein: recombinant; tags: N-terminal GST; dsDNA, one strand shown
# T3 sequence: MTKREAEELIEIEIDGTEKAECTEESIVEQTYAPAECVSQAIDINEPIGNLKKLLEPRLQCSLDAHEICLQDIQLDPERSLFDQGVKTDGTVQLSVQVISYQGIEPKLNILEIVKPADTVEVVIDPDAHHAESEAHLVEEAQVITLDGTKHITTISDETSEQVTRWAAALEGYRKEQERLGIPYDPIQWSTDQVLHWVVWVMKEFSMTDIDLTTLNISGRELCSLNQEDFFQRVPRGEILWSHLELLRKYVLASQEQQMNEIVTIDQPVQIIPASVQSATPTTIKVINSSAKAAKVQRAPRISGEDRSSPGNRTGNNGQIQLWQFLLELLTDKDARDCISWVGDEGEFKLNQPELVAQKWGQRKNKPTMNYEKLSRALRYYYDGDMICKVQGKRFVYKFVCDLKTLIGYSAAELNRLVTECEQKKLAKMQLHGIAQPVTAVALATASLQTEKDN
# Method in brief: as §1
# ERG = target: T4, ERG (Homo sapiens, UniProt P11308 1-479); details: protein: recombinant; tags: N-terminal GST; dsDNA, one strand shown
# T4 sequence: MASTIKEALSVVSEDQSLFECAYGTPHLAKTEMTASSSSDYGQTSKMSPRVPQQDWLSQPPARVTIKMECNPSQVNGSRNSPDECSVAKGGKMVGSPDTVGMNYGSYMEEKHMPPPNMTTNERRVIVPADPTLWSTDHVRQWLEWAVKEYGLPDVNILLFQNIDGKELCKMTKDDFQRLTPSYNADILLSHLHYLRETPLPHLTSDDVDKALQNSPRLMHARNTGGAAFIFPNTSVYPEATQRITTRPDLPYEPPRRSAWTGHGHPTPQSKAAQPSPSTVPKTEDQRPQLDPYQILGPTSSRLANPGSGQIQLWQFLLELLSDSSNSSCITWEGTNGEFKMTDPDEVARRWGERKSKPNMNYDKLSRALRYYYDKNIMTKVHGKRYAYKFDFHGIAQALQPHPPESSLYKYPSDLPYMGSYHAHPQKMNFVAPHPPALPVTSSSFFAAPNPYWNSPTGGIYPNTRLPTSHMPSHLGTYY
# Method in brief: as §1
# ELF1 = ELF1 (Homo sapiens, UniProt P32519 1-619); details: protein: recombinant; tags: N-terminal GST; dsDNA, one strand shown
# Method in brief: as §1
# EHF = target: T5, EHF (Homo sapiens, UniProt Q9NZC4 1-300); details: protein: recombinant; tags: N-terminal GST; dsDNA, one strand shown
# T5 sequence: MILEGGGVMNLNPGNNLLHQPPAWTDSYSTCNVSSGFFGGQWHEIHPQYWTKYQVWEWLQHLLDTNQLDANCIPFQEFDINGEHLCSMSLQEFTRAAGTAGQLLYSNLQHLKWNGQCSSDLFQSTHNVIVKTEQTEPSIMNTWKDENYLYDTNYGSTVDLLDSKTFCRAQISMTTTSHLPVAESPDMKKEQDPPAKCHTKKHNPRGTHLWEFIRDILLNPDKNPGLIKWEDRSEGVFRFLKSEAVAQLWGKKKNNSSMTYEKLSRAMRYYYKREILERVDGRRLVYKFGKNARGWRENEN
# Method in brief: as §1
# SPI1 = SPI1 (Homo sapiens, UniProt P17947 1-270); details: protein: recombinant; tags: N-terminal GST; dsDNA, one strand shown
# Method in brief: as §1
# SPIB = SPIB (Homo sapiens, UniProt Q01892 1-262); details: protein: recombinant; tags: N-terminal GST; dsDNA, one strand shown
# Method in brief: as §1
# ELK3 = target: T6, ELK3 (Homo sapiens, UniProt P41970 1-407); details: protein: recombinant; tags: N-terminal GST; dsDNA, one strand shown
# T6 sequence: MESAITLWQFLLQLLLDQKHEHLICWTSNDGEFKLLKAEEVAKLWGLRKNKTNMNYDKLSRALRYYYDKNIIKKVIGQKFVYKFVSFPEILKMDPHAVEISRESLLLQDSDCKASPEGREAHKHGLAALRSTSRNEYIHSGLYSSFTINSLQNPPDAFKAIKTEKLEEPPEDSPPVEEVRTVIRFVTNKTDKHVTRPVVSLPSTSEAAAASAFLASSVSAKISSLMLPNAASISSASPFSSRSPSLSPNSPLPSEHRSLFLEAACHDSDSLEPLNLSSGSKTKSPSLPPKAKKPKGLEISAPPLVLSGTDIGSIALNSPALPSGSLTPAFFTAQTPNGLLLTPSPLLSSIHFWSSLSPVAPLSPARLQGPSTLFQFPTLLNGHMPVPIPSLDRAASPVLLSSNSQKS
# Method in brief: as §1
# FEV = target: T7, FEV (Homo sapiens, UniProt Q99581 1-238); details: protein: recombinant; tags: N-terminal GST; dsDNA, one strand shown
# T7 sequence: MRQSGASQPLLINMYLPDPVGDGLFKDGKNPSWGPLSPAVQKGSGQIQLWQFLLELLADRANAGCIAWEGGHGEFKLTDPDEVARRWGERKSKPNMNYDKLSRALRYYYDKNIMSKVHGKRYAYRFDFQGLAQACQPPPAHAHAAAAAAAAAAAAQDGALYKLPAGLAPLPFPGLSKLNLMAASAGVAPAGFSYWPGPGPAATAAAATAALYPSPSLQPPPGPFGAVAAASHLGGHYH
# Method in brief: as §1
# ETV5 = ETV5 (Homo sapiens, UniProt P41161 1-510); details: protein: recombinant; tags: N-terminal GST; dsDNA, one strand shown
# Method in brief: as §1
# HSF1 = HSF1 (Homo sapiens, UniProt Q00613 1-529); details: protein: recombinant; tags: N-terminal GST; chain copies: 3; dsDNA, one strand shown
# Method in brief: as §1
# SPIC = target: T8, SPIC (Homo sapiens, UniProt Q8N5J4 1-248); details: protein: recombinant; tags: N-terminal GST; dsDNA, one strand shown
# T8 sequence: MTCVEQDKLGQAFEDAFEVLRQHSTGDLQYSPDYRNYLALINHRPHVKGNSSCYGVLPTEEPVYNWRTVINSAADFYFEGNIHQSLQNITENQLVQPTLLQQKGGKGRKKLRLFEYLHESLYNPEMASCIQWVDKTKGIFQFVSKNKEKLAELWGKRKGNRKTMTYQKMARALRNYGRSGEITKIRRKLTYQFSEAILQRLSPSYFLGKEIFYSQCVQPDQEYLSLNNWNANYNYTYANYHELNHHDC
# Method in brief: as §1
# ELF4 = ELF4 (Homo sapiens, UniProt Q99607 1-663); details: protein: recombinant; tags: N-terminal GST; dsDNA, one strand shown
# Method in brief: as §1
# ELK4 = target: T9, ELK4 (Homo sapiens, UniProt P28324-2 1-405); details: protein: recombinant; tags: N-terminal GST; dsDNA, one strand shown
# T9 sequence: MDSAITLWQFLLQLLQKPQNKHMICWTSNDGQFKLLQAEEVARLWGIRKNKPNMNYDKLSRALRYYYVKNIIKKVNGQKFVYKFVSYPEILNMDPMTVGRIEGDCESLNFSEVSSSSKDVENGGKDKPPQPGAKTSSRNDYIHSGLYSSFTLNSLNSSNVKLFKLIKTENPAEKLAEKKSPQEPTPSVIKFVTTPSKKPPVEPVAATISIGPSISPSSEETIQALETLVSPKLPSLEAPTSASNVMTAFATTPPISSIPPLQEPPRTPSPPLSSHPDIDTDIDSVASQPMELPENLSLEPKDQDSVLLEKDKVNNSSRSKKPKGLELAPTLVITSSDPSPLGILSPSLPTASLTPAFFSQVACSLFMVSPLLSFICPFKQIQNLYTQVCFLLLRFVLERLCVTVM
# Method in brief: as §1
# ETV2 = target: T10, ETV2 (Homo sapiens, UniProt O00321 1-342); details: protein: recombinant; tags: N-terminal GST; dsDNA, one strand shown
# T10 sequence: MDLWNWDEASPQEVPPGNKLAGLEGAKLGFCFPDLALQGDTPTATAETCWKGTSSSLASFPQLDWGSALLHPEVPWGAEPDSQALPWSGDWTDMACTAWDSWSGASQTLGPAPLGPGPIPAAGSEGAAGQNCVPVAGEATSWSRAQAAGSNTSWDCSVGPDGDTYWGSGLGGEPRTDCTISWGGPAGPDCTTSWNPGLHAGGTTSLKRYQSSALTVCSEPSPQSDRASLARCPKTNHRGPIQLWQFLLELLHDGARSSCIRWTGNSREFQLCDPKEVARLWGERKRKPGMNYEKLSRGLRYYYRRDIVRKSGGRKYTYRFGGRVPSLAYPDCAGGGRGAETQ
# Method in brief: as §1
# ELF3 = target: T11, ELF3 (Homo sapiens, UniProt P78545 1-371); details: protein: recombinant; tags: N-terminal GST; dsDNA, one strand shown
# T11 sequence: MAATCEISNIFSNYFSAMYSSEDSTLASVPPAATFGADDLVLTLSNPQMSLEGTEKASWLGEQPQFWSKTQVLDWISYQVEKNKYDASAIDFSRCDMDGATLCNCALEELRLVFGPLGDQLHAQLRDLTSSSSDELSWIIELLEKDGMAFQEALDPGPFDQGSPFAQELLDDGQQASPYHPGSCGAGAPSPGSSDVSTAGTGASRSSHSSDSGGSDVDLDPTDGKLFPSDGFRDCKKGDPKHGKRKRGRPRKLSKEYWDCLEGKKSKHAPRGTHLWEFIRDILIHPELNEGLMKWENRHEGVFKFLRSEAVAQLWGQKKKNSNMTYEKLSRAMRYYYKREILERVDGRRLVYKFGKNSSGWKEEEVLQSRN
# Method in brief: as §1
# CRX = CRX (Homo sapiens, UniProt O43186 1-299); details: protein: recombinant; tags: N-terminal GST; dsDNA, one strand shown
# Method in brief: as §1
# ETV1 = ETV1 (Homo sapiens, UniProt P50549 1-477); details: protein: recombinant; tags: N-terminal GST; dsDNA, one strand shown
# Method in brief: as §1
# SPIB, sequence (Q01892 whole entry): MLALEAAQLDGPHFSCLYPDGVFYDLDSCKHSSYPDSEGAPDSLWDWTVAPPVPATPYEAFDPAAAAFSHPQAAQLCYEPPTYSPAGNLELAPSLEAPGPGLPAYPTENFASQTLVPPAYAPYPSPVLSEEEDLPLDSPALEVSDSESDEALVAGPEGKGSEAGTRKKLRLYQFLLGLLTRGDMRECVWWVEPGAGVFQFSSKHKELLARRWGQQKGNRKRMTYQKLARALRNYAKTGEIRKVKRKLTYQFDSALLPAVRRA
# CRX, sequence (O43186 whole entry): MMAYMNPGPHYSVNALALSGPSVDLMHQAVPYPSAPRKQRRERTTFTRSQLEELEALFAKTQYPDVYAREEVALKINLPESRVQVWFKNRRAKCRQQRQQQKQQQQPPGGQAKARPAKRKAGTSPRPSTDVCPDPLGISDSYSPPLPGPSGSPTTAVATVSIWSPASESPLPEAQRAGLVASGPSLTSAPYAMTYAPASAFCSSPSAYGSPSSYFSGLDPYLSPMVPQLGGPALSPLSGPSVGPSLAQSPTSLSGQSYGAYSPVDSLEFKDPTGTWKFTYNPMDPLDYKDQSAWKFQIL
# ETV1, sequence (P50549 whole entry): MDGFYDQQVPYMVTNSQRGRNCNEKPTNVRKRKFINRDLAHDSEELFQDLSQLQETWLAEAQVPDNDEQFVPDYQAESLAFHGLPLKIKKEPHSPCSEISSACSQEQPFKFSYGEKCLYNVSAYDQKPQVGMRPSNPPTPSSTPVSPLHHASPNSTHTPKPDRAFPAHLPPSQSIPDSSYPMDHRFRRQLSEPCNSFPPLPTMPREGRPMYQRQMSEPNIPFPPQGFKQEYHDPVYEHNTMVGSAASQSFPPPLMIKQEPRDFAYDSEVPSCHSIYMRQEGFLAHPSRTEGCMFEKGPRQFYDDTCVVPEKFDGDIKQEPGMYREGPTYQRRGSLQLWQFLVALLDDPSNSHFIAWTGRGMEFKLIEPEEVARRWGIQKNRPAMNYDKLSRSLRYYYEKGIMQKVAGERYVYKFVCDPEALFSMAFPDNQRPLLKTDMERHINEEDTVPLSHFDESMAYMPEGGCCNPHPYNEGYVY
# ELF4, sequence (Q99607 whole entry): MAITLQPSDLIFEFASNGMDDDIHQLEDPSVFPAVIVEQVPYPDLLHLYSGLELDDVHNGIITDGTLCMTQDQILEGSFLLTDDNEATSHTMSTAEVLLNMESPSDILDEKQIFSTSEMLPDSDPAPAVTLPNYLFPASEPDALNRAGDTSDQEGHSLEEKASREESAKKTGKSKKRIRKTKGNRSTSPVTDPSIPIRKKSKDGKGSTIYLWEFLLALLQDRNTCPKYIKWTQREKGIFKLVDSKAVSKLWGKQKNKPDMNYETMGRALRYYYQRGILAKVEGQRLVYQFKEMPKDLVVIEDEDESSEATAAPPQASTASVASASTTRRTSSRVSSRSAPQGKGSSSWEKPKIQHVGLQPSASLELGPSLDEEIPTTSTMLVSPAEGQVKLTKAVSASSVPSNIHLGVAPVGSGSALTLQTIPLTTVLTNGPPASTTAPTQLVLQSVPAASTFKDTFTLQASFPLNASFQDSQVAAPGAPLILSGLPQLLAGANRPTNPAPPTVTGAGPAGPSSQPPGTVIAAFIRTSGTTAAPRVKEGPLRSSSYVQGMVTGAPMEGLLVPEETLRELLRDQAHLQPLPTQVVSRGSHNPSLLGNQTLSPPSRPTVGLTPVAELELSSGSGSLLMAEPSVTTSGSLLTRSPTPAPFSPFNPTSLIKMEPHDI
# HSF1, sequence (Q00613 whole entry): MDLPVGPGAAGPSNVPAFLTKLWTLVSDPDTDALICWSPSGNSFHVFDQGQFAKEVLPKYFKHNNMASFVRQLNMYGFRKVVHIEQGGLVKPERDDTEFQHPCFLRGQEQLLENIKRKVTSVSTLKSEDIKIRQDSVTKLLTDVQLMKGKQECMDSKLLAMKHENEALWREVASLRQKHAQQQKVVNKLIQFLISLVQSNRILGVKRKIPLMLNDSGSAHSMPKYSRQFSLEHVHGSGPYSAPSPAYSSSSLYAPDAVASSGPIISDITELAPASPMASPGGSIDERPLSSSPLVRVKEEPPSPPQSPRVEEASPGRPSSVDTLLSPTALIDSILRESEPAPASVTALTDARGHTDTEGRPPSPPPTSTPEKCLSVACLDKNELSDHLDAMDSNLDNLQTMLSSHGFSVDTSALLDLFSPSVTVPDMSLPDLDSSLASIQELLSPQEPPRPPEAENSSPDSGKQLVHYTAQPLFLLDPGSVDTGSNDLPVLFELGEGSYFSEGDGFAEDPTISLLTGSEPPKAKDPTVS
# ELF1, sequence (P32519 whole entry): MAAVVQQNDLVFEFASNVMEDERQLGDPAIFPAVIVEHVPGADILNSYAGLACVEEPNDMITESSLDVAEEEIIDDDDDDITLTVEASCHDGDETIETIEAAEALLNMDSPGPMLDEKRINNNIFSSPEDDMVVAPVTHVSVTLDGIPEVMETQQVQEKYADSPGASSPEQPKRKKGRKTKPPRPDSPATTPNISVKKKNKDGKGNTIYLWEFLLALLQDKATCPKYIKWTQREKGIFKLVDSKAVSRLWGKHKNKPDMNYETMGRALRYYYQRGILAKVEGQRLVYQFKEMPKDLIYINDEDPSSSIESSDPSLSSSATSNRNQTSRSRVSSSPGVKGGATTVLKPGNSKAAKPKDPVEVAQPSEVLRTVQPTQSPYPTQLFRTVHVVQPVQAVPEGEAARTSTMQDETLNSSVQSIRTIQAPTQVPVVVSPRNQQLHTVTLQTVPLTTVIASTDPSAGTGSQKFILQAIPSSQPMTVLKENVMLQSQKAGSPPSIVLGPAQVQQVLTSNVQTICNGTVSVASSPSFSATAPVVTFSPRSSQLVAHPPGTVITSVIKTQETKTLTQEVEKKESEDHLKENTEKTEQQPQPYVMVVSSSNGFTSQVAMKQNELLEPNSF
# ETV5, sequence (P41161 whole entry): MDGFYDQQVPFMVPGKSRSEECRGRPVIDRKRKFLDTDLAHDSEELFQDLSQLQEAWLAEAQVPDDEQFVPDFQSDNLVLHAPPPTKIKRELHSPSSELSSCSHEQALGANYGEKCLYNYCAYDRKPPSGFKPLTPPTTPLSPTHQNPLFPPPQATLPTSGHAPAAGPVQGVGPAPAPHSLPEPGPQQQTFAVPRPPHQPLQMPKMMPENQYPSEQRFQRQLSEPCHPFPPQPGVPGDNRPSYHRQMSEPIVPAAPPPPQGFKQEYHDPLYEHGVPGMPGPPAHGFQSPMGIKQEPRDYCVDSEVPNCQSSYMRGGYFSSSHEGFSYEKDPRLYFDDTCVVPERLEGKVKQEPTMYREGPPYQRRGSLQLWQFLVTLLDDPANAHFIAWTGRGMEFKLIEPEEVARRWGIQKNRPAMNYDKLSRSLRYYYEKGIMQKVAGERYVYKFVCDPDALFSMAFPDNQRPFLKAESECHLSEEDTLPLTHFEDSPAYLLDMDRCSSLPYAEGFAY
sequence,measurement,setting,value
GATCTT,binding signal,FLI1,"1.29 fold enrichment (6-mer frequency, TF over GST control)"
same,binding signal,ELK1,"1.33 fold enrichment (6-mer frequency, TF over GST control)"
same,binding signal,GABPA,"1.32 fold enrichment (6-mer frequency, TF over GST control)"
same,binding signal,ERG,"1.35 fold enrichment (6-mer frequency, TF over GST control)"
same,binding signal,ELF1,"1.23 fold enrichment (6-mer frequency, TF over GST control)"
same,binding signal,EHF,"1.22 fold enrichment (6-mer frequency, TF over GST control)"
same,binding signal,SPI1,"1.19 fold enrichment (6-mer frequency, TF over GST control)"
same,binding signal,SPIB,"1.36 fold enrichment (6-mer frequency, TF over GST control)"
same,binding signal,ELK3,"1.29 fold enrichment (6-mer frequency, TF over GST control)"
same,binding signal,FEV,"1.14 fold enrichment (6-mer frequency, TF over GST control)"
same,binding signal,ETV5,"1.21 fold enrichment (6-mer frequency, TF over GST control)"
same,binding signal,HSF1,"1.62 fold enrichment (6-mer frequency, TF over GST control)"
same,binding signal,SPIC,"1.42 fold enrichment (6-mer frequency, TF over GST control)"
same,binding signal,ELF4,"1.26 fold enrichment (6-mer frequency, TF over GST control)"
same,binding signal,ELK4,"1.23 fold enrichment (6-mer frequency, TF over GST control)"
same,binding signal,ETV2,"1.18 fold enrichment (6-mer frequency, TF over GST control)"
same,binding signal,ELF3,"1.43 fold enrichment (6-mer frequency, TF over GST control)"
same,binding signal,CRX,"1.71 fold enrichment (6-mer frequency, TF over GST control)"
same,binding signal,ETV1,"1.25 fold enrichment (6-mer frequency, TF over GST control)"
